PMC11995724, “Antibiotic target discovery by integrated phenotypic and activity-based profiling of electrophilic fragments” (Cell chemical biology, 2025)
Hit rate of the full screen: of about 3,200 compounds, about 110 (3.4%) showed an effect of 50% or more. Shown is part of a subset that was picked to be rich in strong results.

What follows are compounds tested on T1, V. cholerae SAD30. Settings: relative growth, OD600, LB; 25 µM; inhibitor.
T1 construct: SAD30
Set-up: species or system S. aureus MSSA476 (TSB) or V. cholerae SAD30 (LB); 384-well bacterial growth screen at 25 uM, OD600 relative to DMSO control

Structure (SMILES) | % of control remaining [%]
CS(=O)(=O)c1ccc(C(=O)CCl)cc1 [10-I13, 2-chloro-1-(4-methanesulfonylphenyl)ethan-1-one] | 0
COc1cc(C=C(C#N)C(=O)Nc2cccc(C)c2)c2c(c1)CC(C)O2 (centres unmarked) [8-N22, 2-cyano-3-(5-methoxy-2-methyl-2,3-dihydro-1-benzofuran-7-yl)-N-(3-methylphenyl)prop-2-enamide] | 77.7022
O=C(CCl)Cc1c(F)cccc1Cl [10-D20, 1-chloro-3-(2-chloro-6-fluorophenyl)propan-2-one] | 36.1582
CN1C=C(C(F)(F)F)C=CC1=C(C#N)C(=O)Nc1ccccc1F [8-H20, 2-cyano-N-(2-fluorophenyl)-2-[1-methyl-5-(trifluoromethyl)-1,2-dihydropyridin-2-ylidene]acetamide] | 66.9613
O=C(CCl)NCCc1cccc2c1Oc1ccccc1O2 [7-J18, 2-chloro-N-[2-(oxanthren-1-yl)ethyl]acetamide] | 77.317
O=C(CCl)Cc1ccc(Cl)c(Cl)c1 [10-E15, 1-chloro-3-(3,4-dichlorophenyl)propan-2-one] | 25.5601
NS(=O)(=O)c1cccc(N2C(=O)C=CC2=O)c1 [10-I05, 3-(2,5-dioxo-2,5-dihydro-1H-pyrrol-1-yl)benzene-1-sulfonamide] | 102.396
Cc1oc(C(N)=O)cc1C(=O)CCl [10-M05, 4-(2-chloroacetyl)-5-methylfuran-2-carboxamide] | 20.4169
O=C(CCl)Nc1ccccc1Sc1ccc(Cl)cc1 [4-O13, 2-chloro-N-{2-[(4-chlorophenyl)sulfanyl]phenyl}acetamide] | 72.9782
Cc1cc(C(=O)CCl)c(C)[nH]1 [10-J08, 2-chloro-1-(2,5-dimethyl-1H-pyrrol-3-yl)ethan-1-one] | 99.1233
C=CC(=O)NC1(c2nc(C3CC3)cc(=O)[nH]2)CCCCC1 [3-H13, N-[1-(4-cyclopropyl-6-oxo-1,6-dihydropyrimidin-2-yl)cyclohexyl]prop-2-enamide] | 88.7374
CC(Cl)C(=O)N(C)Cc1ccccc1 (centres unmarked) [6-I13, N-benzyl-2-chloro-N-methylpropanamide] | 78.87
Cl.O=C(CCl)c1ccncc1 [10-M09, 2-chloro-1-(pyridin-4-yl)ethan-1-one hydrochloride] | -0.1559
Cc1cc(C(=O)C(C)Cl)c(C)n1-c1ccc(OC(F)F)cc1 (stereo not drawn) [10-E10, 2-chloro-1-{1-[4-(difluoromethoxy)phenyl]-2,5-dimethyl-1H-pyrrol-3-yl}propan-1-one] | 97.7206
O=C(CCl)NCCSc1ccccc1 [4-G21, 2-chloro-N-[2-(phenylsulfanyl)ethyl]acetamide] | 113.522
O=C(CCl)Nc1cccc(S(=O)(=O)N=C2CCCCCN2)c1 [4-D08, N-{3-[(azepan-2-ylidene)sulfamoyl]phenyl}-2-chloroacetamide] | 107.656
C=CC(=O)NC(c1ccc(C)cc1)C(C)S(C)(=O)=O (centres unmarked) [2-A10, N-[2-methanesulfonyl-1-(4-methylphenyl)propyl]prop-2-enamide] | 94.3646
C=CC(=O)Nc1cc(NC(=O)C2(OC)CCOC2)ccc1F (centres unmarked) [3-D05, N-[4-fluoro-3-(prop-2-enamido)phenyl]-3-methoxyoxolane-3-carboxamide] | 99.5001
O=C(CCl)c1ccc(F)cc1F [10-I18, 2-chloro-1-(2,4-difluorophenyl)ethan-1-one] | 22.7547
O=C(CCl)Nc1cc(Cl)cc(Cl)c1 [4-K09, 2-chloro-N-(3,5-dichlorophenyl)acetamide] | 84.8825
O=C(CCl)Nc1ccc(F)c(F)c1F [4-M05, 2-chloro-N-(2,3,4-trifluorophenyl)acetamide] | 104.033
O=C(CCl)NC(c1cc(F)ccc1F)C(F)F (centres unmarked) [7-F22, 2-chloro-N-[1-(2,5-difluorophenyl)-2,2-difluoroethyl]acetamide] | 92.5161
C=CC(=O)Nc1ccc(C(N)=O)nc1OC [1-E18, 6-methoxy-5-(prop-2-enamido)pyridine-2-carboxamide] | 89.6861
O=C(NC1CC1)C1(C(=O)N2CCSSCC2)CCC1 [10-B21, N-cyclopropyl-1-(1,2,5-dithiazepane-5-carbonyl)cyclobutane-1-carboxamide] | 104.89

Structure (SMILES) | % of control remaining [%]
O=C(CCl)c1c[nH]c2ccncc12 [10-K05, 2-chloro-1-{1H-pyrrolo[3,2-c]pyridin-3-yl}ethan-1-one] | 101.305
C=CC(=O)NC(C)c1cn(-c2ccccc2)nn1 (stereo not drawn) [1-N04, N-[1-(1-phenyl-1H-1,2,3-triazol-4-yl)ethyl]prop-2-enamide] | 110.893
COC(=O)c1cccc(C(=O)CCl)c1 [10-I11, methyl 3-(2-chloroacetyl)benzoate] | 32.4177
C=CC(=O)NC1CC(C)Cc2cc(OC)ccc21 (centres unmarked) [3-L17, N-(6-methoxy-3-methyl-1,2,3,4-tetrahydronaphthalen-1-yl)prop-2-enamide] | 87.3259
N#CC(=Cc1cc2c(cc1[N+](=O)[O-])OCO2)C(=O)NC1CCCCC1 [8-F22, 2-cyano-N-cyclohexyl-3-(6-nitro-1,3-dioxaindan-5-yl)prop-2-enamide] | 83.6846
CCN(c1ccc(C(=O)CCl)cc1)S(C)(=O)=O [10-F04, N-[4-(2-chloroacetyl)phenyl]-N-ethylmethanesulfonamide] | 100.994
CCCCNC(=O)C(C#N)=Cc1ccc2c(c1)OCCO2 [9-G11, N-butyl-2-cyano-3-(2,3-dihydro-1,4-benzodioxin-6-yl)prop-2-enamide] | 85.724
Cc1ccc(Sc2ccc(NC(=O)CCl)cc2)cc1C [4-G03, 2-chloro-N-{4-[(3,4-dimethylphenyl)sulfanyl]phenyl}acetamide] | 107.311
O=C(CCl)Cc1cccc(F)c1 [10-C11, 1-chloro-3-(3-fluorophenyl)propan-2-one] | 7.637
Cc1cc(C(=O)CCl)c(C)n1-c1cc(Cl)cc(Cl)c1 [10-I04, 2-chloro-1-[1-(3,5-dichlorophenyl)-2,5-dimethyl-1H-pyrrol-3-yl]ethan-1-one] | 87.746
CN(C(=O)CCl)C1CCN(c2ccccc2F)C1=O (centres unmarked) [5-A18, 2-chloro-N-[1-(2-fluorophenyl)-2-oxopyrrolidin-3-yl]-N-methylacetamide] | 104.066
Cc1cccc2[nH]cc(C(=O)CCl)c12 [10-H09, 2-chloro-1-(4-methyl-1H-indol-3-yl)ethan-1-one] | 100.526
CC(NC(=O)CCl)c1cn(-c2ccccc2)nn1 (stereo not drawn) [5-O06, 2-chloro-N-[1-(1-phenyl-1H-1,2,3-triazol-4-yl)ethyl]acetamide] | 103.73
CC(Cl)C(=O)N1CCN(C(=O)Cc2cccc(Cl)c2)C(C)C1 (stereo not drawn) [7-E20, 2-chloro-1-{4-[2-(3-chlorophenyl)acetyl]-3-methylpiperazin-1-yl}propan-1-one] | 74.6737
N#CC(=Cc1ccc(C#N)cc1)C(=O)Nc1cccc(Cl)c1Cl [8-J05, 2-cyano-3-(4-cyanophenyl)-N-(2,3-dichlorophenyl)prop-2-enamide] | 72.9436
O=C(O)C(c1ccccc1)N1C(=O)C=CC1=O (stereo not drawn) [10-E21, 2-(2,5-dioxo-2,5-dihydro-1H-pyrrol-1-yl)-2-phenylacetic acid] | 103.487
COc1ccc(Cl)cc1NC(=O)C(C)Cl (centres unmarked) [6-G16, 2-chloro-N-(5-chloro-2-methoxyphenyl)propanamide] | 89.3355
O=C(Cc1cccc(F)c1)N1CCSSCC1 [10-L21, 1-(1,2,5-dithiazepan-5-yl)-2-(3-fluorophenyl)ethan-1-one] | 98.8116
C=CC(=O)Nc1cc(C)nn1-c1ccccc1F [2-C15, N-[1-(2-fluorophenyl)-3-methyl-1H-pyrazol-5-yl]prop-2-enamide] | 95.1365
CC(Cl)C(=O)NC(=O)Nc1ccccc1 (centres unmarked) [5-I21, 3-(2-chloropropanoyl)-1-phenylurea] | 104.066
C=CC(=O)NCC(=O)c1scc(C)c1Cl [1-D16, N-[2-(3-chloro-4-methylthiophen-2-yl)-2-oxoethyl]prop-2-enamide] | 44.1609
COC(=O)c1sccc1N1C(=O)C=CC1=O [10-A07, methyl 3-(2,5-dioxo-2,5-dihydro-1H-pyrrol-1-yl)thiophene-2-carboxylate] | 26.4952
Cl.O=C(CCl)c1ccncc1F [10-I09, 2-chloro-1-(3-fluoropyridin-4-yl)ethan-1-one hydrochloride] | 0
